We go through 39 molecules from PubChem BioAssay (NCI).

SMILES strings stand for the structures. Compounds without any hit were thinned out: in the full panel of roughly 83,000, 20% have a hit.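 Plates (96-well) were seeded with cells, treated with compound at one concentration, and incubated for 48 hours before percent growth was determined.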 Unmarked numbers belong to inactive results. Active and inactive are the calls of the source. How the source made its calls: active means growth percent below 10; inactive means the rest.

This assay deals with SK-MEL-5 melanoma. Put plainly: NCI-60 one-dose screen, 48 h (100 = growth as untreated, 0 = no growth, -100 = all killed). The note with it: 10 µM.
Turning to `COc1cc(Cl)cc(-c2nn(-c3cccc(NC(=O)Nc4ccc(Cl)c(Cl)c4)c3)cc2-c2ccncc2)c1`, the growth was 3.51% (active).
As for `COc1cc2cc3c(nc2cc1OC)CCN3Cc1ccc(NC(=O)c2ccc(Cl)c(C(F)(F)F)c2)cc1`, the growth is 85%.
`CCOC(=O)N1C/C(=C/c2ccc(Cl)cc2)C(=O)/C(=C/c2ccc(Cl)cc2)C1`: the growth was 88.1%.
On to `c1ccc(CSc2nnc3c4c5c(sc4nc(-c4cccnc4)n23)CCCCCC5)cc1`, for which the growth was -46% (active).
`Cc1cc2ccccc2nc1-c1ccccc1F`: the growth was 102%.
In the case of `COc1ccc(S(=O)(=O)Nc2c(/C=C\c3cc(OC)c(OC)c(OC)c3)ccc(OC)c2O)cc1`, the growth was -17% (active).
For `N=C(N)c1ccc(-c2ccc(-c3cccs3)s2)s1` the value was -9.08% (active); for `CSc1cc(SC)ncn1`, 104%.
In the case of `Cn1c(C(N)=O)cc2c1-c1nc(Nc3ccccc3)ncc1CCC2`, the growth was 72.1%.
For `CCOC(=O)N/N=C\C(C)=N\NC(=O)OCC` the value was 109%; for `Nc1cc2c(cc1Cl)-c1ccc([N+](=O)[O-])cc1/C2=N\O`, 82.5%.
With `Cc1cccc(C)c1NC(=O)c1sc2nc3c(cc2c1N)C(=O)CCC3`, the growth was 57.7%.
For `Cc1cc(C)c(CCc2cc(C)c(C)cc2C)cc1C`, the growth is 103%.
On to `CCN1CCC(CCOC)(CN2c3ccccc3Sc3ccc(Cl)cc32)C1` (centres undefined), for which the growth was -49.1% (active).
`COc1ccc(OC)c(/C=C/c2nc(SCc3ccccc3)n(-c3ccc(Cl)cc3)n2)c1`: the growth was 45.2%.
Regarding `CN1CCC(CNc2cc(C3(C(=O)Nc4cc(C(=O)Nc5ccc(Cl)c(C(F)(F)F)c5)ccc4F)CC3)ncn2)CC1`, the growth is -95.4% (active).
Consider `Cc1ccc(NC(=O)NC2CCCCC2)cc1`, for which the growth was 100%.
For `CC1CN(Cc2ccccc2)C(=O)NC1=O` (centres undefined), the growth is 106%.
As to `COc1cc(Cc2cc(-c3ccc(Cl)cc3)n[nH]c2=O)ccc1O`, the growth is 80.7%.
Next, `CN(C)CCNC(=O)c1cccn2c(=O)c3cc4ccccc4cc3nc12`: -20.3% (active).
With `CC(=O)CSC(C)=O`, the growth was 98.9%.
Next, `c1ccc(C(NC2CC3CCC2C3)c2ccccc2)cc1` (centres undefined): 99.7%.
`CC(C)=CCc1cc(O)cc2c1OC(C=C(C)C)C1=C2C(=O)C2=C(C1=O)S(=O)(=O)CCN2` (centres undefined): the growth is 16.2%.
As for `COc1cc2c(cc1OCCCN1CCN(c3ncnc4ccccc34)CC1)N=CC1CCCN1C2=O` (centres undefined), the growth is -95.7% (active).
Take `Cc1cccc(Cl)c1NC(=O)c1ccc2nc(NC(=O)NC3CCN(C)CC3)sc2c1`: the growth is 71.6%.
In the case of `CCOC(=O)c1ccc(NC(=O)Nc2ncc(Cl)cc2Cl)cc1`, the growth is 104%.
On to `COc1cc(-c2nc(-c3nnc(-c4ccccc4Cl)o3)c3ccccn23)cc(OC)c1OC`, for which the growth was 80.2%.
For the molecule `Nc1nc(N)c(NC(=O)CNc2ccc(C(=O)O)cc2)c(N)n1`, the growth is 103%.
For `COc1cc(-c2cc(C(=O)N3CCN(C(=O)c4ccccc4NCc4cccs4)CC3)nc3cc(-c4ccccc4)nn23)cc(OC)c1OC` the value was 37.9%.
Next, `COc1ccc(NC(=O)CSc2nc3ccccc3c(=O)n2CCc2ccccc2)cc1`: 86.6%; `COc1ccc(-c2nc3sc(C4CC4)nn3c2/C=C2/C(=O)Nc3ccc(OC)cc32)cc1`: 52.8%.
Turning to `O=C(Nc1cccc(Br)c1)c1cc(=O)[nH]c2ccccc12`, the growth is 95.5%.
Consider `FC(F)(F)c1ccc2nc(-c3nc(-c4ccccc4)n4ccccc34)[nH]c2c1`, for which the growth was 84.1%.
`Cc1cc(N(CCCNc2ccnc3cc(Cl)ccc23)Cc2cccs2)nc(Cl)n1`: the growth was -14.9% (active).
As to `O=C1C(c2ccccc2)C2C=CC(C2)N1O` (centres undefined), the growth was 106%.
For `CN1c2ccccc2[C@]2(Cc3ccccc3)Cc3ccccc3N[C@H]12` the value was 108%.
For the molecule `CC1(C)CCC(=NNC(N)=S)CC1`, the growth is 111%.
Regarding `N=C(N)c1ccc(-c2ccc(-c3ccccc3)o2)nc1`, the growth is 86.1%.
For the molecule `O=c1[nH]c(-c2ccc(Cl)cc2)nc2sc3c(c12)CCCC3`, the growth is 75.9%.
